# Test results as given in PubChem BioAssay.
# Calls of active or inactive are those of the source.
# Tests used:
# [1] = tested on: PRMT1 (protein arginine N-methyltransferase 1); test: small molecules binding arginine methyltransferase PRMT1 – biochemical, small-molecule microarray, 635 nm fluorescence, primary screen (AID 1088); settings: higher = more signal;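 further: binding of Prmt1 protein to compounds spotted on small-molecule microarray slides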
# [2] = growth effects on S. cerevisiae YJM789 – YJM789 clinical isolate, OD600, 24 h, basal, primary screen (AID 1089); settings: higher = more signal, called active from +8 up or from −8 down;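 further: growth of clinical yeast isolate S. cerevisiae YJM 789 seeded 1000 cells per well; test concentration not given here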
# [3] = S. pombe growth modifiers, basal conditions – strain 972, OD600, 24 h, no modulator, primary screen (AID 1090);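 further: basal condition with compound alone and no growth modifier present; test concentration not given here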; settings: S. pombe 972 growth, higher = more signal, called active from +8 up or from −8 down
# [4] = budding yeast growth modifiers under rapamycin – strain BY4716, OD600, 96 h, primary screen (AID 1091); further: test concentration not given here; settings: S. cerevisiae BY4716 + rapamycin, higher = more signal, called active from +8 up or from −8 down
# [5] = biological target: Torsin-1A-interacting protein 2 (Homo sapiens) (UniProt Q8NFQ8); test: small molecules binding lysate-expressed LULL1 – cell lysate, human LULL1 lysate, 635/667 nm fluorescence, primary screen (AID 1092); settings: small-molecule microarray, hLULL1 lysate binding, 635 nm fluorescence; higher = more signal;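 further: probe is lysate of COS7 cells overexpressing human LULL1; score merges per-feature 667 nm fluorescence with signal-to-noise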
# [6] = optical density change of DRC41 E. coli – strain DRC41, OD650, 24 h, E. coli filamentation project, primary screen (AID 1093);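 further: MC1000 strain lacking acrAB efflux and sulA so SOS filamentation is blocked; test concentration not given here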; settings: E. coli DRC41 growth, higher = more signal, called active from +8 up or from −8 down
# [7] = probe aLefty2 binding to arrayed compounds – biochemical, biotinylated probe, 635/667 nm fluorescence, primary screen (AID 1094); settings: small-molecule microarray, higher = more signal;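 further: score merges spot fluorescence near 667 nm with spot signal-to-noise ratio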
# [8] = tested on: Noggin (protein binding on small-molecule microarray); test: small molecules binding Noggin protein – biochemical, 635/667 nm fluorescence, primary screen (AID 1095); settings: 635 nm fluorescence, higher = more signal;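 further: score merges 667 nm feature fluorescence with signal to noise over triplicate slides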
# [9] = biological target: Neurogenic locus notch homolog protein 3 (Homo sapiens) (UniProt Q9UM47); test: small molecules binding NOTCH3 protein – biochemical, 635/667 nm fluorescence, primary screen (AID 1096); settings: small-molecule microarray, 635 nm fluorescence, higher = more signal
# [10] = probe aEGFR binding to arrayed compounds – biochemical, biotinylated probe, 635/667 nm fluorescence, primary screen (AID 1097); settings: small-molecule microarray, higher = more signal;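 further: probe is a biotinylated anti-EGFR antibody binding compounds printed on slides; score combines fluorescence near 667 nm and signal to noise of each spot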
# Sequence of Torsin-1A-interacting protein 2 (Homo sapiens) (Q8NFQ8 whole entry, looked up): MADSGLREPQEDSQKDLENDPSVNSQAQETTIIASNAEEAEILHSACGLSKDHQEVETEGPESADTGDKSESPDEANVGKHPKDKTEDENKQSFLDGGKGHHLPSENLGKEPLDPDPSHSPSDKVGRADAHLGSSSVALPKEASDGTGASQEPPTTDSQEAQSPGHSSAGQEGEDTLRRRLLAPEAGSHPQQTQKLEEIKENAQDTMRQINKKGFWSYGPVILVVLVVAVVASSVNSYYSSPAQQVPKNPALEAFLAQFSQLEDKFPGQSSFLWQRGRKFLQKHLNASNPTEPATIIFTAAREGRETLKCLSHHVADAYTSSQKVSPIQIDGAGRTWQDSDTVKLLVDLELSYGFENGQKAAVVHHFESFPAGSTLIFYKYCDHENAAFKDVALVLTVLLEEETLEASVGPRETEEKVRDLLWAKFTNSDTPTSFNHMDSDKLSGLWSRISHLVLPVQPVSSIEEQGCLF
# Sequence of Neurogenic locus notch homolog protein 3 (Homo sapiens) (Q9UM47 whole entry, looked up): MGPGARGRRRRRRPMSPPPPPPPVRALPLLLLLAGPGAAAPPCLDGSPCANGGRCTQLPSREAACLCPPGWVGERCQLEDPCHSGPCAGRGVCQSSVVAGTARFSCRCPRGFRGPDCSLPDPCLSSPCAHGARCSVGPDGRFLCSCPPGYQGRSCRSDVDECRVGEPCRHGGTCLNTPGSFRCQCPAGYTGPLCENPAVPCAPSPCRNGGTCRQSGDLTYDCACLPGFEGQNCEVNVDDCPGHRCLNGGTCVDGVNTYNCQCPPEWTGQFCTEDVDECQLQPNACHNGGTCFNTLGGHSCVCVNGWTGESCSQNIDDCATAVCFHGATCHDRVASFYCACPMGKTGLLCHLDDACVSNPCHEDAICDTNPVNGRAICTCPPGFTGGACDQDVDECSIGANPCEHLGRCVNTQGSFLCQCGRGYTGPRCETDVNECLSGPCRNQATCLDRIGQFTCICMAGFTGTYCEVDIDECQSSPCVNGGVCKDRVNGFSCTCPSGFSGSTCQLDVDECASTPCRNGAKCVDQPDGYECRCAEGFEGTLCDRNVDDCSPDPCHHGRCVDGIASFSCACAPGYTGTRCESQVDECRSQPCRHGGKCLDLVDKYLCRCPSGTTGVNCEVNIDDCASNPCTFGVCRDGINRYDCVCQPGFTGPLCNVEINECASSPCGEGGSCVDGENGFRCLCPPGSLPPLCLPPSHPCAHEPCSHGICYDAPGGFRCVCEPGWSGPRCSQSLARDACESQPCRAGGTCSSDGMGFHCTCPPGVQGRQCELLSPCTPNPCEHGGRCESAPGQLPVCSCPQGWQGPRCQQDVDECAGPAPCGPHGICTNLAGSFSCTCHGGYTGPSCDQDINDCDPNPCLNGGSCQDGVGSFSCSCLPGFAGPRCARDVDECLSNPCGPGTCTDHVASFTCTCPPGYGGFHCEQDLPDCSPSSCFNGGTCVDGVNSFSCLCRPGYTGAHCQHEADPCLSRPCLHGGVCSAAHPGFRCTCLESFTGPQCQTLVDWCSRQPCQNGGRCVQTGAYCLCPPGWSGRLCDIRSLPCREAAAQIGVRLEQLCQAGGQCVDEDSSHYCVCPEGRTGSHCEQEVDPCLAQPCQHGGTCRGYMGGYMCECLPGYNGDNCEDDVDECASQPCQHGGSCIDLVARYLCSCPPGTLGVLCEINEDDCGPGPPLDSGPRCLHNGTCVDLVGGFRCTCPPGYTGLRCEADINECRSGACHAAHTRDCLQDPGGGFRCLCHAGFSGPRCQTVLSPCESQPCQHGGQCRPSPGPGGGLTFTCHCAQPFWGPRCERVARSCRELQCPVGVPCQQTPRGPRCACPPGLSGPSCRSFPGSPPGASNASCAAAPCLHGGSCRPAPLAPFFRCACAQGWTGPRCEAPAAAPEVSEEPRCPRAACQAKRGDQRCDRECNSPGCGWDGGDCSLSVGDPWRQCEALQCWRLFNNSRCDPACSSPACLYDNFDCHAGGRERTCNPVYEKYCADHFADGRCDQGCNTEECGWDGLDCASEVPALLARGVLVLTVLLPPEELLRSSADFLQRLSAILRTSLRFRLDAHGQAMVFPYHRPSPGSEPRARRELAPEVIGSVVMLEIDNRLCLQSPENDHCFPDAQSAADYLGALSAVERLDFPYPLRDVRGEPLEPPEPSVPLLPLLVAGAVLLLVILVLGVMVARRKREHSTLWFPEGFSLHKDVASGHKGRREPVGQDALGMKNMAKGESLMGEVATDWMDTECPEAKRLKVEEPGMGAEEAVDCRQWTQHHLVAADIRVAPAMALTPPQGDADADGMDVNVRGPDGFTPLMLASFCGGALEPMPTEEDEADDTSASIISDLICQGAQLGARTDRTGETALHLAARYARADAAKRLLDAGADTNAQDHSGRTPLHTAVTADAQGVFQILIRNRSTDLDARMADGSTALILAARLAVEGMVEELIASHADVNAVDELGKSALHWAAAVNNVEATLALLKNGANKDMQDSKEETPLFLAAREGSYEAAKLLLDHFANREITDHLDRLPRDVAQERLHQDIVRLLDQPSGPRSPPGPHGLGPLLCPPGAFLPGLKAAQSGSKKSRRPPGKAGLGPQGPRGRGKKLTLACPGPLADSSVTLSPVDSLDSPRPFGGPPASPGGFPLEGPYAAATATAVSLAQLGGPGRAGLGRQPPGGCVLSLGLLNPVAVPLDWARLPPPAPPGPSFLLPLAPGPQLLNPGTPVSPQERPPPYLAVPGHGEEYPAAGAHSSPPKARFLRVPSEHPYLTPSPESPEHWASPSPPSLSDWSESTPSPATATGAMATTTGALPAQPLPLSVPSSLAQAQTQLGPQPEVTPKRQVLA
smiles,measurement,setting,value
CCOC(=O)[C@H]1C/C=C/C[C@H](C(=O)OCC)C(=O)O[C@H]2[C@@H](OC)O[C@H](CO)[C@@H](OC(=O)c3ccc(Br)cc3)[C@@H]2OC1=O,composite z-score,[1],0.419
same,z-score,[2],-0.436 (inactive)
same,z-score,[3],-0.316 (inactive)
same,z-score,[4],2.17 (inactive)
same,composite z-score,[5],0.796
same,z-score,[6],-0.67 (inactive)
same,composite z-score,[7],-0.0653
same,composite z-score,[8],0.197
same,composite z-score,[9],0.415
same,composite z-score,[10],-0.116
C[C@H]1C2[C@H](Cc3ccccc3)NC(=O)[C@]23C(=O)NCC(=O)N2CCC[C@H]2C(=O)NC/C=C/CCC/C=C/C3[C@@H]2O[C@]12C (stereo not given in full),composite z-score,[1],-1.33
same,z-score,[2],0.291 (inactive)
same,z-score,[3],-0.0836 (inactive)
same,z-score,[4],-0.0152 (inactive)
same,composite z-score,[5],-1.02
same,z-score,[6],1.51 (inactive)
same,composite z-score,[7],-0.18
same,composite z-score,[8],-0.627
same,composite z-score,[9],-0.508
same,composite z-score,[10],-0.278
O=C1OCCC=C[C@H]2OC34C=CCN(CCN5CCOCC5)C(=O)[C@H]3N(CCCCCO)C(=O)[C@@H]4C12 (stereo not given in full),composite z-score,[1],1.48
same,z-score,[2],-0.776 (inactive)
same,z-score,[3],-0.0455 (inactive)
same,z-score,[4],-0.379 (inactive)
same,composite z-score,[5],3.34
same,z-score,[6],0.444 (inactive)
same,composite z-score,[7],-0.138
same,composite z-score,[8],0.0669
same,composite z-score,[9],0.193
same,composite z-score,[10],-0.158
CN(C)CCCCCCNC(=O)[C@@H]1C[C@@H]2C(=O)N[C@@H](CCCC[N+](C)(C)C)C(=O)N2[C@@H]1c1ccc(O)cc1,composite z-score,[1],0.821
same,z-score,[2],-0.581 (inactive)
same,z-score,[3],-0.689 (inactive)
same,z-score,[4],-0.414 (inactive)
same,composite z-score,[5],0.219
same,z-score,[6],-0.227 (inactive)
same,composite z-score,[7],-0.0907
same,composite z-score,[8],0.576
same,composite z-score,[9],0.0475
same,composite z-score,[10],-0.221
CCCC=C(CCC)[C@@H](NS(=O)(=O)c1ccc(Cl)cc1)c1ccc(C(=O)OC)cc1,composite z-score,[1],0.687
same,z-score,[2],-0.288 (inactive)
same,z-score,[3],0.745 (inactive)
same,z-score,[4],-0.825 (inactive)
same,composite z-score,[5],0.735
same,z-score,[6],0.0177 (inactive)
same,composite z-score,[7],0.0007
same,composite z-score,[8],-0.392
same,composite z-score,[9],-1.6
same,composite z-score,[10],0.0219
COC(=O)[C@@]1(Cc2ccc(OC)cc2)[C@H]2c3cc(C(=O)N4CCCC4)n(CCc4ccc(O)c(O)c4)c3C[C@H]2CN1C(=O)c1ccccc1,composite z-score,[1],-0.445
same,z-score,[2],-0.087 (inactive)
same,z-score,[3],0.208 (inactive)
same,z-score,[4],0.751 (inactive)
same,composite z-score,[5],3.62
same,z-score,[6],-0.765 (inactive)
same,composite z-score,[7],0.491
same,composite z-score,[8],-0.17
same,composite z-score,[9],-0.122
same,composite z-score,[10],0.212
O=C1C[C@@](C(=O)NCc2ccccc2)(c2ccc([N+](=O)[O-])cc2)[C@@H](c2ccc(CO)cc2)N1CC12CC3CC(CC(C3)C1)C2,composite z-score,[1],1.54
same,z-score,[2],0.893 (inactive)
same,z-score,[3],0.639 (inactive)
same,z-score,[4],8.2 (active)
same,composite z-score,[5],2.39
same,z-score,[6],0.657 (inactive)
same,composite z-score,[7],-0.0965
same,composite z-score,[8],1.52
same,composite z-score,[9],1.15
same,composite z-score,[10],-0.166
CCN(CC)c1ccc(N2CC=CC34O[C@@H]5/C=C\CCC(C)OC(=O)C5[C@H]3C(=O)N(CCCCCO)[C@@H]4C2=O)cc1 (stereo not given in full),composite z-score,[1],-0.895
same,z-score,[2],0.026 (inactive)
same,z-score,[3],-1.42 (inactive)
same,z-score,[4],-0.399 (inactive)
same,composite z-score,[5],-1.3
same,z-score,[6],-0.374 (inactive)
same,composite z-score,[7],-0.283
same,composite z-score,[8],-0.663
same,composite z-score,[9],-0.134
same,composite z-score,[10],-0.238
